# Source: PubChem BioAssay (National Center for Advancing Translational Sciences (NCATS))
# Rows were chosen to be rich in hits. Some 19% of all compounds tested hit in one or more screens of this group.
# RORgamma inh = blocks mouse ROR gamma transcriptional activity; Drosophila S2 Gal4-RORgamma UAS-luciferase reporter, 20 h; 310,000 tested, 5.4% active; P51450; Potency, µM (titrated, usually from 53.6 µM), without a hit: at the top dose activity change, negative = inhibition, actives largely listed as inhibitors; AID 2551; note: nearly all actives have a fitted effect of over 60% in size
#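 Stable Schneider cell line, Gal4 DNA-binding domain fused to ROR gamma, UAS-luciferase. Cmpd 1 hr RT → CuSO4 700 uM final → 20 hr RT → luciferase reagent 10 min → luminescence.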
# DT40 TDP1 CPT = DT40-hTDP1 cell growth loss with CPT; chicken DT40 Tdp1-/-;hTDP1 cells + 20 nM CPT, ATP luminescence, 48 h; Potency, µM (series often up to 46.2 µM), for the others: at the top dose activity change, negative = growth inhibition, most hits filed as inhibitors; 420,000 tested, 12% active; note: nearly all actives have a fitted effect of over 55% in size
#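 Cell growth measured by CellTiter-Glo luminescence after a minimum 48 h, 37 C compound exposure with 20 nM CPT in Tdp1-knockout DT40 cells stably expressing hTDP1, seeded 400/well; qHTS titration format.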
# TDP1 inh = TDP1 (human) enzyme inhibition | AID 485290 | Potency, µM (series often up to 130 µM), for the others: top-dose activity change, negative = inhibition, actives largely listed as inhibitors | 350,000 tested, 0.28% active | recombinant TDP1, AlphaScreen DNA substrate cleavage; note: nearly all actives have a fitted effect of over 40% in size
# Target sequence (Q9NUW8 whole entry, looked up): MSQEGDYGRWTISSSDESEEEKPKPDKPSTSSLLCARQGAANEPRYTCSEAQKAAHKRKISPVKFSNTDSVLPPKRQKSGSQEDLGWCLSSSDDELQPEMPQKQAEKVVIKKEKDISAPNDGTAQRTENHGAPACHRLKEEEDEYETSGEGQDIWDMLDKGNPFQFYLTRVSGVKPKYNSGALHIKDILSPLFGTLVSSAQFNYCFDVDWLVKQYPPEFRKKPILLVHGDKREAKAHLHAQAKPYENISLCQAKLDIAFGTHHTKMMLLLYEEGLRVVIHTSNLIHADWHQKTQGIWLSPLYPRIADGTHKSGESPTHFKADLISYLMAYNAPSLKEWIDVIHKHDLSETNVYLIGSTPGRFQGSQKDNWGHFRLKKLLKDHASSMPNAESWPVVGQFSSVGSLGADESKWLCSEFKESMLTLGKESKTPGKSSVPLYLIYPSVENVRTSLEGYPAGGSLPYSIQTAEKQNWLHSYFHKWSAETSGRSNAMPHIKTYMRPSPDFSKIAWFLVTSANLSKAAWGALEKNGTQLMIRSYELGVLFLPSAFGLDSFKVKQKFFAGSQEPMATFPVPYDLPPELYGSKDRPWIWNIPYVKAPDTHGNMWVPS
#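 Enzyme-compound mixtures sat 15 min at room temperature, followed by a 5 min reaction with 15 nM final substrate and 10 min with AlphaScreen beads. Recombinant human Tdp1 was used at 1 nM final.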
# Gal4-VP16 FLuc = inhibits Gal4-VP16 luciferase reporter, ROR gamma counter-screen; Drosophila S2 Gal4-VP16 UAS-luciferase, luminescence, 20 h; Potency, µM (series often up to 53.6 µM), for the others: at the top dose activity, negative = inhibition, most hits filed as inhibitors; 310,000 tested, 3.5% active;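 note: Gal4-VP16 expression switched on by copper sulfate through the metallothionein promoter; nearly all actives have a fitted effect of over 50% in size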
# DT40 TDP1 no CPT = qHTS for Inhibitors of human tyrosyl-DNA phosphodiesterase 1 (TDP1): qHTS in cells in absence of CPT; DT40 Tdp1-/- hTDP1 cells, no CPT, ATP luminescence, 48 h; Potency, µM (doses to about 46.2 µM), for inactives: at the highest dose activity change, negative = growth inhibition, usual class: inhibitors; 420,000 tested, 15% active; AID 686978, 2013; note: nearly all actives have a fitted effect of over 55% in size
#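 Compound effects on proliferation are scored in DT40 Tdp1-/-;hTDP1 cells in the absence of CPT. ATP levels (CellTiter-Glo luminescence) are recorded after a ≥48 hr, 37 °C incubation.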
# An asterisk follows results filed as active; ? = inconclusive; . = no result given; ! = not confirmed by another sample; [ ] = another dose, or the depositor's remark. Calls come from the whole dose curve; as a rule, active = well fitted curve in the direction sought with a large enough effect; inconclusive = small, poorly fitted or top-dose-only effect, or another doubt; inactive = no such curve, though single readings can be large; an effect the other way counts as inactive or inconclusive. % is set by controls: 0 for no effect and ±100 for the full control effect; potency is the fitted concentration of half-maximal effect.
SMILES,RORgamma inh,DT40 TDP1 CPT,TDP1 inh,Gal4-VP16 FLuc,DT40 TDP1 no CPT
Cc1nc(SCCc2ccccc2)[nH]c(=O)c1C,-4%,?,2%,?,?
CCOC(=O)C1CCCN(C(=O)c2ccc(OC(C)=O)cc2)C1 (configuration not stated),?,-5%,7%,-2%,-4%
Cc1cccc(N=C2NC(=O)/C(=C3/C(=O)N(C)c4ccccc43)S2)c1C,-45%,-22%,8%,-20%,-6%
CC(=O)Nc1ccc(O)cc1[N+](=O)[O-],7%,6%,5%,3%,-18%
c1cnc(N2CCN(c3ncnc4c3oc3ccccc34)CC2)nc1,30%,.,2%,0%,.
C/C(=N/Nc1nc(C)cc(-c2ccccc2)n1)c1ccco1,5µM*,21µM*,2%,18µM*,?
C=C(C)COc1ccc2c(C)c(CC(=O)OC)c(=O)oc2c1C,?,18µM*,-2%,?,12µM*
COc1ccc2nc(NNC(=O)C3COc4ccccc4O3)sc2c1 (configuration not stated),2.8µM*,?,8%,?,?
COc1ccc(C(CNC(=O)c2cccc(S(=O)(=O)N3CCOCC3)c2)N2CCOCC2)cc1 (configuration not stated),.,-14%,0%,.,-9%
c1ccc(-c2nc3cc4ccccc4cc3[nH]2)nc1,2.8µM*,?,7%,3.2µM*,?
COc1ccc(OC)c(N2CC(O)(c3cccs3)[N+]3=C2SCCC3)c1 (configuration not stated),0%,-10%,9%,-10%,-13%
O=C1c2ccccc2C(=O)C1c1ccncc1,?,?,-1%,11µM*,23µM*
CCOC(=O)c1nnc(-c2ccc(C)cc2)nc1Sc1cccc(Cl)c1,-16%,9.2µM*,-5%,4%,?
Cc1ccc(-c2ccc(/C=C3\C(=O)ON=C3c3ccccc3)o2)c([N+](=O)[O-])c1,?,8.2µM*,5%,16µM*,16µM*
CC(C)CNC(=O)COC(=O)c1cc(S(=O)(=O)N2CCCCC2)ccc1N1CCOCC1,9%,-8%,6%,5%,-16%
O=C(COc1ccc(Cl)cc1Cl)NCC1(N2CCOCC2)CCCCC1,.,18µM*,-2%,.,21µM*
O=C(NC(=S)Nc1ccccc1Cl)c1cncc(Br)c1,2.5µM*,19%,.,4.5µM*,-27%
CSCCC1NC(=O)N(CC(=O)Nc2c(Cl)cc(Cl)cc2Cl)C1=O (configuration not stated),0%,16µM*,4%,-3%,?
COc1ccc(N2N=NN(C(C)C)C2=C(Cl)c2nnnn2-c2ccc(OC)cc2)cc1,.,5.8µM*,.,.,8.2µM*
O=C(Cc1ccc(NC(=O)C2CCN(C(=O)C3CCCCC3)CC2)cc1)Nc1cccc(C(=O)N2CCCCC2)c1,.,-13%,.,.,-25%
COC(=O)c1cccc(NC(=S)NCc2ccc(Cl)cc2)c1,?,?,-3%,4%[0.365 µM],?
CC(=O)OC1CC(n2ccc(NC(=O)c3ccccc3)nc2=O)OC1CO (configuration not stated),2%,-9%,1%,-2%,-15%
CC(=O)N1CCc2cc(S(=O)(=O)Nc3ccc(C)c(C)c3)ccc21,.,.,1%,.,.
Cc1cccc2nc(CNC(=O)CN3Cc4cc(Cl)ccc4OC(C)C3)cn12 (configuration not stated),.,4.1µM*,.,.,5.8µM*
Fc1cccc(Cc2c(-c3ccccc3)nc3c4ccccc4ccn23)c1,.,?,.,.,16µM*
SMILES,RORgamma inh,DT40 TDP1 CPT,TDP1 inh,Gal4-VP16 FLuc,DT40 TDP1 no CPT
CCOc1nc(-c2ccccc2O)nc2ccccc12,11%,-1%,3%,1%[0.365 µM],-18%
CNC(=O)Nc1ccc(S(N)(=O)=O)cc1,-9%,11%,3%,9%,5%
O=C(NCCCN1CCCC1=O)c1cc(-c2ccc3c(c2)OCO3)nc2ccccc12,1%,16µM*,3%,-10%,?
COCCN(C(=O)CSc1nnc2cc(C)c3ccccc3n12)c1c(N)n(Cc2ccccc2)c(=O)[nH]c1=O,15%,?,3%,3%,?
Clc1ccc(-c2cc(-c3nnc4n3CCCCC4)c3ccccc3n2)cc1,?,?,0%,3.2µM*,?
O=C(NCCCn1ccnc1)/C(=C/c1ccccc1)NC(=O)c1ccccc1,-5%,?,-7%,1%,?
CCn1nc(C(=O)Nc2ccc(Cl)c(S(=O)(=O)N3CCOCC3)c2)c2ccccc2c1=O,.,?,1%,.,16µM*
CC1=C(C(=O)Nc2cccc(F)c2)C2(CCCCC2)OC1=O,.,?,3%,.,?
O=C1/C(=C\c2ccco2)SC(=S)N1C1CCS(=O)(=O)C1 (configuration not stated),-13%,23µM*,-5%,-10%,21µM*
CC(Oc1ccc(F)cc1)C(=O)Nc1ccc(N2CCOCC2)cc1N1CCOCC1 (configuration not stated),.,-26%,.,.,?
CCOC(=O)CC(=O)CSc1nc2ccccc2c(=O)n1CCc1ccccc1,.,?,-7%,.,?
O=C(C[C@H]1C=C[C@@H](NS(=O)(=O)c2ccccc2)[C@@H](CO)O1)NCc1ccc(Cl)c(Cl)c1,.,?,.,.,18µM*
COc1cc2c(cc1NC(=O)C(C)NCc1ccccc1)oc1ccccc12 (configuration not stated),34%,?,-3%,?,16µM*
CS(=O)(=O)N(CC(=O)N/N=C/c1cc([N+](=O)[O-])ccc1Cl)c1ccccc1,11%,?,4%,2%,18µM*
COc1ccc(-n2cc(C(=O)NCCc3cc(OC)ccc3OC)c3ccccc3c2=O)cc1,.,16µM*,12%,.,21µM*
Cc1c(C(=O)N2CCN(C)CC2)oc2ccc(Br)cc12,2%,-27%,.,1%,-23%
COc1ccc2nc(SCC(=O)NCc3ccc(OC)c(OC)c3)[nH]c2c1,-7%,-12%,17%,-5%,-27%
COc1ccc(CCNC(=O)Cc2ccccc2)cc1OC,16%[1.91 µM],1%,.,-10%,9%
COc1ccc([N+](=O)[O-])cc1NC(=O)Cn1ccc(C(F)(F)F)n1,11%,12%,4%,1%,-4%
Cc1ccc2[nH]c(=O)c(CNS(=O)(=O)c3ccccc3)c(-c3ccccc3)c2c1,31%,?,2%,-15%,18µM*
COc1ccc(Cc2c(C3CCCCC3)nc3c(C)cc(Br)cn23)c(C)c1,.,2.6µM*,.,.,2.6µM*
